PubChem BioAssay (NCI)
About 83,000 compounds went through this panel and 20% of them were active in at least one assay; those are over-represented in the sample as a whole.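 For each line, cells grew in 96-well plates with the test compound present at a single concentration for 48 hours.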 A number with no mark means an inactive call. Activity calls are given as the source filed them. Rule for the calls: active = growth percent below 10; inactive = the rest.

Legend:
Assay in all cases: NCI-60 one-dose screen, 48 h (100 = growth as untreated, 0 = no growth, -100 = all killed)
Details in all cases: 10 µM unless noted
[1] = test system: NCI-H23 lung
[2] = test system: NCI-H226 lung
[3] = test system: NCI-H322M lung
[4] = test system: HOP-62 NSCLC
[5] = test system: NCI-H460 lung
[6] = test system: HOP-92 NSCLC
[7] = test system: A549/ATCC NSCLC
[8] = test system: 786-0 renal
[9] = test system: COLO 205 colon
[10] = test system: DU-145 prostate
[11] = test system: K-562 leukemia
[12] = test system: MALME-3M melanoma
[13] = test system: MDA-MB-231 breast
[14] = test system: RXF 393 renal
[15] = test system: SF-268 CNS
[16] = test system: SF-295 CNS
[17] = test system: SF-539 CNS
[18] = test system: UACC-257 melanoma
[19] = test system: M14 melanoma
[20] = test system: NCI-H522 lung

SMILES	growth [1]	growth [2]	growth [3]	growth [4]	growth [5]	growth [6]	growth [7]	growth [8]	growth [9]	growth [10]	growth [11]	growth [12]	growth [13]	growth [14]	growth [15]	growth [16]	growth [17]	growth [18]	growth [19]	growth [20]
CC1=C(C(=O)OC(C)C)C(c2ccc(O)cc2)NC(=O)N1 (configuration not stated)	101%	105%	106%	99.4%	117%	105%	101%	99.5%	114%	111%	98.5%	102%	101%	104%	115%	105%	101%	96.5%	99.8%	
O=C(CSc1nc2sc3c(c2c(=O)n1-c1ccc(Cl)cc1)CCCC3)N/N=C/C=C/c1ccccc1	-74.7% (active)	-36.1% (active)	34.8%	-71.3% (active)	-16.9% (active)	9.97% (active)	-18.3% (active)	-45.2% (active)	-45.4% (active)	26.7%	19.4%	-97% (active)	-69.4% (active)	-67.1% (active)	55.1%	12%	-35.2% (active)	1.05% (active)	-65.9% (active)	
C/C(=N/O)c1ccc(NC(=O)CSc2nnc(-c3ccc(-c4nc5ccc(Cl)cc5[nH]4)cc3)o2)cc1	-59.5% (active)	-39% (active)	3.18% (active)	-82% (active)	-100% (active)	-53.4% (active)		-66.1% (active)	50.3%	-13.6% (active)	14.9%	-80.8% (active)	-96.5% (active)	-71.5% (active)	17.6%	-16.4% (active)	-100% (active)	-36.9% (active)	-62.7% (active)	-48.6% (active)
Nc1cc(-c2c[nH]c3ccc(Cl)cc23)nc2cc(-c3c[nH]c4ccccc34)nn12	-56% (active)	35.5%	5.87% (active)	-48% (active)	-65.9% (active)	-22.8% (active)	-8.14% (active)	-52.1% (active)	-86% (active)	8.69% (active)	6.27% (active)	-68.2% (active)	-79.2% (active)	-21.5% (active)	9.75% (active)	-79.4% (active)	-81.5% (active)	-73.2% (active)	-25.8% (active)	
COc1ccc(NC(=O)Cn2c(/C=C/c3ccc([N+](=O)[O-])cc3)nc3ccccc3c2=O)cc1	34.9%	21.2%	70.2%	33.2%	42.3%	-12% (active)		9.31% (active)	85.3%	88.8%	120%	72.4%	-18.4% (active)	-57.8% (active)	64.9%	56.3%	30.3%	86.3%	69.5%	73%
COc1cc(C2C(C(=O)OCc3ccccc3)=C(C)Nc3nc4ccccc4n32)cc(OC)c1OC (configuration not stated)	45.8%	-37.3% (active)	40.9%	31.1%	16%	-0.272% (active)	34.9%	-66.1% (active)	52.5%	59.3%	20.7%	-16.7% (active)	-26.7% (active)	-39.6% (active)	15.1%	3.38% (active)	-44.5% (active)	30.2%	27.1%	
O=C(CSc1nnc(-c2ccc(-c3nc4ccccc4[nH]3)cc2)o1)Nc1ccc(Cl)cc1	-6.9% (active)	40.3%	61.5%	0.484% (active)	-65.4% (active)	-5.87% (active)	1.88% (active)	-37.8% (active)	61.7%	13.1%	10.7%	29.1%	-24.9% (active)	-61.7% (active)	38.5%	39%	-94.2% (active)	48.9%	-0.25% (active)	
O=S(=O)(c1nc(-c2ccc(Br)cc2)oc1-c1ccc(Cl)cc1)N1CCCC(O)C1 (configuration not stated)	47.3%	60.4%	78.3%	102%	34.1%	-14.5% (active)	47.6%	58.9%	81%	72.6%	33.8%	74.8%	60%	51.3%	63%	58.1%	84.5%	80.3%	69.7%	
